# Source: PubChem BioAssay (National Center for Advancing Translational Sciences (NCATS))
# Pf growth 48h: inhibits P. falciparum growth in the first generation, 48 h; Potency, µM (doses to about 28.7 µM), for the others: top-dose activity change, negative = inhibition, actives largely listed as inhibitors; P. falciparum luciferase growth in erythrocytes, 48 h; hit rate 5.9% among 310,000; AID 504832; also: potency is read from the fitted curve at half-maximal effect; % is scaled to controls: 0 for no effect and ±100 for the full control effect
#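 Growth was read as firefly luciferase luminescence after a 48 h, 37 C, 5% CO2 exposure of compounds to reporter-bearing P. falciparum cultures (0.1% parasitemia, 2% hematocrit final) in Albumax-supplemented RPMI 1640.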
# LmPK inhibitor: inhibitors of Leishmania mexicana pyruvate kinase; purified LmPK, Kinase-Glo ATP luminescence, 1 h; Potency, µM (doses to about 57.5 µM), inactives show top-dose activity change, negative = inhibition, most hits filed as inhibitors; hit rate 0.37% among 290,000; Q27686; also: potency is read from the fitted curve at half-maximal effect; % is scaled to controls: 0 for no effect and ±100 for the full control effect
# Target sequence (Q27686 whole entry, looked up): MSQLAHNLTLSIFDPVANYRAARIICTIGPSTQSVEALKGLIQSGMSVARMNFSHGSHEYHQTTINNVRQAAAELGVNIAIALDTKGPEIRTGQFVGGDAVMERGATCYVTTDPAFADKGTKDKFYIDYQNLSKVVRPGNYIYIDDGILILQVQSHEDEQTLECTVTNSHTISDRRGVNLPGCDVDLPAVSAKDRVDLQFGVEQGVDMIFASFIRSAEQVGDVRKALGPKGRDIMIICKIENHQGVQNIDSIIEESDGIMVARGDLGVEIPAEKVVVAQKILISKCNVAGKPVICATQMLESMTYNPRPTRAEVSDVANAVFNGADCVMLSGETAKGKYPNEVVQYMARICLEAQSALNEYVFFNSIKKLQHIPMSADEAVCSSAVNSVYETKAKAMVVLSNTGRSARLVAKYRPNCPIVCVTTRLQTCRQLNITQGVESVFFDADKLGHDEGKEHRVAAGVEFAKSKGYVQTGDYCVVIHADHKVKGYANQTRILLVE
#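 Kinase-Glo luminescence read after 1 h RT reaction of 0.1 nM LmPK with 0.5 mM PEP and 0.1 mM ADP. Activity scaled between uninhibited and enzyme-free controls.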
# CHX counter: counter-screen hit for Shiga toxin inhibitors, cycloheximide; cell reporter, cycloheximide protein synthesis inhibition counterscreen; hit rate 12% among 300,000; max response, %; in the data active = max response mostly above about 13%, no sharp cut-off; inactive = mostly below about 14%; also: read at 38.3 µM for the half of the compounds with a filed dose; 0% is about no effect
# Pf growth 96h: P. falciparum growth inhibition at 96 hour, primary screen for plastid delayed-death inhibitors; P. falciparum luciferase reporter growth, 96 h; Potency, µM (doses to about 28.7 µM), without a hit: top-dose activity change, negative = inhibition, most hits filed as inhibitors; hit rate 6.9% among 320,000; AID 504834; also: potency is read from the fitted curve at half-maximal effect; % is scaled to controls: 0 for no effect and ±100 for the full control effect
#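 96 h incubation, 37 C, 5% CO2, of luciferase-reporter P. falciparum-infected RBCs (2% hematocrit, 0.05% parasitemia final) with test compounds; endpoint luminescence.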
# Shiga inhibitor: Shiga toxin inhibition | inhibition, % at 38.7 µM | Vero cells, Shiga toxin protein synthesis inhibition reporter | hit rate 9.2% among 290,000 | AID 2315; in the data active = inhibition mostly above about 28%, no sharp cut-off; inactive = mostly below about 43%; also: 0% is about no effect
# An asterisk follows results filed as active; ? = inconclusive; nt = not tested or not shown; + = active, no number; [ ] = another dose, or the depositor's remark. Most compounds without a hit are left out; they make up all but 22% or so of the library. Unless noted, calls follow the shape of the dose curve; as a rule, active = well fitted inhibition curve with a large enough effect; inconclusive = small, poorly fitted or top-dose-only effect, or another doubt; inactive = no such curve, though single readings can be large or run the other way.
SMILES,Pf growth 48h,LmPK inhibitor,CHX counter,Pf growth 96h,Shiga inhibitor
CC12COC3(P(=O)(c4ccccc4)c4ccccc4)CC1CCC23CP(=O)(c1ccccc1)c1ccccc1 (stereo not given),1.17µM*,10.3%,0.2,0.928µM*,21.0
O=C(O)c1ccc2c(c1)C(=O)N(c1ccc(OCc3ccccc3)cc1)C2=O,46.0%,-0.5%,-2.8,-17.8%,12.2
O=C(COC(=O)c1ccccn1)NC12CC3CC(CC(C3)C1)C2,4.9%,-0.7%,-1.5,nt,-3.5
C=CCNc1ncnc2c1cnn2-c1ccc(C)cc1C,28.6%,12.0%,24.6*,5.6%,66.8*
O=C1CCN(CCc2ccccc2)CCN1[C@H](CSc1ccccc1)c1ccccc1,?,0.9%,14.6*,?,13.3
CCN1CCN(c2ccc(S(=O)(=O)N3CCCCC3)cc2NC(=O)/C=C/c2cccc(OC)c2OC)CC1,0.0%,0.4%,-1.6,?,-14.5
CC(C)C[C@H](NC(=O)C1CC(=O)N(c2ccc(F)cc2)C1)C(=O)N1CCCCC1 (stereo not given in full),-7.7%,-0.2%,-1.3,1.8%,-3.7
Cc1ccc(NC(=O)CSc2nc(O)cc(=O)n2-c2ccc(C)cc2)cc1,13.1µM*,11.5%,7.9,?,23.8
CCOc1ccccc1NC(=O)Nc1ccsc1C(=O)OC,105.4%,-2.0%,22.1*,?,36.5*
COc1ccc(-c2coc3c(CN4CCCCC4)c(O)c(CN4CCCCC4)c(O)c3c2=O)cc1,5.86µM*,10.2%,-2.0,88.4%,-16.5
Cc1cc(/C=C(\C#N)C(=O)NCc2cccs2)c(C)n1-c1ccc([N+](=O)[O-])cc1,2.33µM*,2.5%,-0.9,?,8.1
CCn1c(/C=C/Nc2ccccc2)[n+](CC)c2cc(Cl)c(Cl)cc21,7.38µM*,-6.3%,-1.4,?,-6.8
Cc1nc(Cc2nnc(SCC(=O)Nc3c(C)cccc3C)o2)cs1,10.8%,nt,nt,33.1%,nt
CN1CCN(NC(=O)/C=C/c2cccc([N+](=O)[O-])c2)CC1,12.4%,0.2%,10.3,29.1%,6.7
O=C(/C=C/c1ccncc1)c1ccc2c(c1)OCCO2,-0.9%,-15.9%,19.9*,?,27.2
CCCOc1ccc(-c2c(C(=O)N/N=C(\C)c3cccs3)nnn2-c2nonc2N)cc1,2.1%,-7.4%,-5.9,?,-11.9
C=CCNC(=S)NNC(=O)COc1ccc(Br)cc1,2.2%,4.0%,3.9,5.86µM*,2.0
Cc1ccc(CNC(=O)C2CC(c3cccc([N+](=O)[O-])c3)=NO2)o1 (stereo not given),18.2%,-0.1%,33.0*,9.5%,64.5*
CC(C)(C)c1cc(C(C)(C)C)c2oc(=O)c(-c3nc4ccc(C(=O)O)cc4[nH]3)cc2c1,?,nt,nt,-2.2%,nt
CC(C)(C)C(=O)Cn1ncc(Br)c(Br)c1=O,-30.6%,0.5%,-10.1,7.4%,-27.9
Oc1ccccc1CNc1nc2ccccc2n1CCN1CCCCC1,2.94µM*,0.8%,8.3,-20.6%,12.6
COc1ccc(-c2nnnn2C(C)C)cc1,37.6%,0.3%,-2.2,14.4%,-2.0
CC(=O)c1c(C)[nH]c(C(=O)NCc2cccc(Cl)c2)c1C,-4.5%,4.0%,6.1,3.9%,-7.2
O=C(CCc1nnc(CCCCc2ccccc2)o1)NCCCc1cccnc1,-4.9%,2.1%,25.5,1.6%,3.6
CCCN(CCC)C(C(=O)Nc1cccc(OC)c1)c1ccccc1 (stereo not given),?,-0.1%,-0.7,13.1µM*,49.2
SMILES,Pf growth 48h,LmPK inhibitor,CHX counter,Pf growth 96h,Shiga inhibitor
COc1ccc(/C(O)=C2/C(=O)C(=O)N(Cc3ccco3)C2c2cccs2)cc1 (stereo not given),24.5%,5.2%,-6.1,83.1%,-0.6
CC(C)Cc1cc(C(=O)N2CCN(C(c3ccccc3)c3ccccc3)CC2)no1,nt,0.0%,-2.1,-0.5%,-9.8
Cc1ccc(-c2noc(-c3cccs3)n2)cc1,299.1%,?,69.5*,?,66.9*
COc1ccc(N2CCN(C(=O)C3CCCN(S(=O)(=O)c4ccc5c(c4)oc(=O)n5C)C3)CC2)cc1 (stereo not given),11.7µM*,-4.5%,13.7,?,-1.3
CC1=C/C(=C(/c2ccc(O)c(C)c2)c2ccccc2S(=O)(=O)O)C=CC1=O,-0.7%,nt,nt,-10.1%,nt
Cc1ccc(C(=O)C(C)OC(=O)C2CCN(c3ccc(C(F)(F)F)cn3)CC2)cc1 (stereo not given),?,nt,nt,4.5%,nt
Cc1cc(Cl)ccc1OCc1nc(-c2ccc(O)cc2)n[nH]1,-3.6%,1.2%,24.5,nt,29.2
COc1cc(CC2COC(c3ccc(O)c(OC)c3)C2COC(C)=O)ccc1O (stereo not given),-11.9%,-0.1%,-2.3,10.4µM*,-10.4
Cc1ccc(S(=O)(=O)CCc2nc3ccccc3s2)cc1,33.9%,-2.9%,5.1,?,20.4
COc1ccc(-c2cc(C(=O)OCC(=O)N(C)C)c3ccccc3n2)cc1,16.5%,5.2%,26.5*,0.2%,30.4
CC(=O)Nc1ccc(S(=O)(=O)Nc2cc(S(=O)(=O)N3CCCCC3)ccc2O)cc1,?,nt,nt,2.8%,nt
COc1ccc(Cl)cc1NS(=O)(=O)c1cccc(C(=O)NCC(c2ccco2)N2CCCC2)c1 (stereo not given),-3.5%,nt,nt,?,nt
CCCCc1nnc(NC(=O)Cc2ccc(OC)c(S(=O)(=O)N3CCOCC3)c2)s1,10.4µM*,nt,nt,?,nt
O=C1CSC(c2ccccc2[N+](=O)[O-])N1c1cccc(F)c1 (stereo not given),-7.8%,0.9%,7.9,2.33µM*,-4.3
CCC(C)NC(=O)c1cnn2c(C)c3c(nc12)CCCC3 (stereo not given),-2.7%,-0.5%,1.4,9.9%,13.5
O=C(OCCCOC(=O)c1ccccc1O)c1ccccc1O,18.5%,-0.1%,-2.0,53.8%,-8.2
Cc1cccc(/C=N/NC(=O)c2ccc(Br)cc2)c1,71.0%,-5.0%,34.5*,32.4%,69.5*
CCOC(=O)C1CCCN(C(=O)c2cc3ccccc3oc2=O)C1 (stereo not given),28.2%,1.6%,4.6,-26.2%,13.6
O=C(CSc1nc2ccsc2c(=O)n1Cc1ccccc1)NCC1CCCO1 (stereo not given),10.8%,5.6%,8.6,-7.2%,-2.9
CC(=O)c1sc(NC(=O)CCCOc2ccc(Cl)cc2)nc1C,-1.7%,0.0%,7.2,8.4%,34.7
Cc1cc(NC(=O)c2cc(-c3ccc(Br)cc3)on2)no1,6.5%,5.2%,-3.1,-19.6%,-3.1
O=C(COc1ccc(Cl)cc1)Nc1ncccn1,55.0%,-9.3%,34.2*,nt,34.9*
COc1ccc(NC(=S)N2CCN(C(=O)c3ccco3)CC2)cc1,40.9%,0.3%,-0.5,0.465µM*,9.8
Cc1ccc(OCC(=O)NNC(=O)c2ccco2)c(C)c1,5.9%,-0.6%,13.6*,3.9%,13.9
O=C(C1CCC(C(=O)N2CCc3ccccc32)CC1)N1CCc2ccccc21 (stereo not given),2.3%,-1.5%,-2.5,8.28µM*,0.6
CC(=O)O/N=C(\N)c1cnn2c(C(F)(F)F)cc(C(F)(F)F)nc12,-1.7%,-3.2%,1.3,23.6%,-2.3
COc1cccc(C(=O)Nc2ccncc2)c1,21.0%,-28.9%,8.1,20.3%,25.3
